Source: PubChem BioAssay (Johns Hopkins Ion Channel Center)
KCNQ2 pot – KCNQ2 (rat) channel potentiation; O88943; CHO-K1 KCNQ2, FluxOR thallium flux fluorescence; stronger effect = higher value; B-score at 10 µM; hit rate 0.54% among 310,000; AID 2239;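 active = fluorescence ratio B-score at least 3 SD of library B-scores, with initial fluorescence B-score within 3 of them, cut at about 5.3 in these data; same plate scores as AID 2156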;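 note: B-score of peak minus minimum over baseline fluorescence ratio after K+ and Tl+ stimulus; positive B-score means potentiation of KCNQ2 with more thallium influx and brighter signal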
Target sequence (O88943 whole entry, looked up): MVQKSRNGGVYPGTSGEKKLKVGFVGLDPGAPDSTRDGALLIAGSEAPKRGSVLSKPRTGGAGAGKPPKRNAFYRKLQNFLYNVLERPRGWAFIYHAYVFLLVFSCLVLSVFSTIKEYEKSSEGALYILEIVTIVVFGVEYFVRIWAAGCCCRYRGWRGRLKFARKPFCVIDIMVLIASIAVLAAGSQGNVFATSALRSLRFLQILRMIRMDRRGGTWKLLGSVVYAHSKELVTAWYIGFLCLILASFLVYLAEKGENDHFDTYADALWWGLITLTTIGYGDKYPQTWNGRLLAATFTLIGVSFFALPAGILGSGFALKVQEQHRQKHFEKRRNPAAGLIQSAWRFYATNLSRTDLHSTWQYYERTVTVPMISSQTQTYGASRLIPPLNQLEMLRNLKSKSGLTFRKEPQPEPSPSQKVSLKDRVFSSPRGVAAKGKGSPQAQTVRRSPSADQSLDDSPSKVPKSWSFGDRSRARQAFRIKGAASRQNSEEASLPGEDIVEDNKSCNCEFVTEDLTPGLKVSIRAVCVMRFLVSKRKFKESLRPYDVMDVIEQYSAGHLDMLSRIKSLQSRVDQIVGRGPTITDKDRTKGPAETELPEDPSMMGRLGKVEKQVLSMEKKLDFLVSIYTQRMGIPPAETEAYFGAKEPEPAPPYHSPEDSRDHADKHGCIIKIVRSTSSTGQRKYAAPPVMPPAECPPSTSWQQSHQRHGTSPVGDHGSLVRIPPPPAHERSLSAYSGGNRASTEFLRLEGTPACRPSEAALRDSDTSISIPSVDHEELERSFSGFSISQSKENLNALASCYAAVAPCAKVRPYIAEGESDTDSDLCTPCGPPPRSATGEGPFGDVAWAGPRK
KCNQ2 inh – blocks the rat KCNQ2 potassium channel | O88943 | CHO-K1 KCNQ2, FluxOR thallium flux, 20 min; stronger effect = lower value | B-score at 10 µM | hit rate 1.1% among 310,000;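 active = fluorescence ratio B-score at most minus 3 library SDs, with starting brightness B-score within 2 library SDs, cut at about -5.5 in these data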
KCNQ2 block conf – rat KCNQ2 channel inhibition, confirmatory screen. KCNQ2-expressing cells, thallium flux; stronger effect = lower value. shares compounds with KCNQ2 inh. hit rate 57% among 1,000. activity change, negative = inhibition, % at 10 µM;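 note: 0% = vehicle wells and values are ratio percent relative to vehicle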
KCNQ1 spec – selectivity of KCNQ2 inhibitors against human KCNQ1 | shares compounds with KCNQ2 inh | KCNQ1-expressing cells, FluxOR thallium flux fluorescence; stronger effect = lower value | activity change, negative = inhibition, % at 10 µM | hit rate 15% among 1,000 | AID 493026;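 active = activity change at least 3 SD of negative controls below their mean in both duplicate wells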;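 note: CHO cells stably transfected with KCNQ1 and depolarized by potassium stimulus; peak minus minimum fluorescence over baseline after thallium addition; 0% = vehicle negative control and -100% = blank without thallium stimulus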
CHO parental ctr – counter-screen for KCNQ2 inhibitors: effect in parental CHO cells; thallium flux counter-screen; stronger effect = lower value; hit rate 14% among 1,000; activity change, % at 10 µM; shares compounds with KCNQ2 inh;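 note: 0% = vehicle negative controls with stimulus buffer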
KCNQ2 patch conf – rat KCNQ2 inhibition confirmed by electrophysiology | calls only at 10 µM | KCNQ2-expressing cells, automated patch clamp current | shares compounds with KCNQ2 inh | AID 588531 | hit rate 49% among 550
* hit, by the source's call; i = inactive; nt = not tested or not shown; + = active, no number. A selection: hits, their analogues and other compounds. The true share with any hit is near 1.6%. Unless noted, the rule behind the calls is not given here.

SMILES | KCNQ2 pot | KCNQ2 inh | KCNQ2 block conf | KCNQ1 spec | CHO parental ctr | others
O=C(Nc1ccccc1)N1N=C(c2ccc(F)cc2)CC1c1ccc(F)cc1 (stereo not drawn) | -6.7 | -6.7* | i | i | i
CC1=NN(C(=O)c2csc(C)c2C)C(O)(C(F)(F)F)C1 (stereo not drawn) | 1.9 | i | nt | nt | nt
O=C(CSc1nnc(-c2ccco2)n1Cc1ccccc1)OC1CCCCC1 | -9.4 | -9.4* | -34%* | i | i | KCNQ2 patch conf=+
O=C(COc1ccc(F)cc1)N1c2ccccc2CCc2ccccc21 | nt | i | nt | nt | nt
COc1ccc(NC(=O)NCCN2CCN(c3cc(OC)ccc3OC)CC2)cc1 | 0.02 | i | nt | nt | nt
CSCCC(NS(=O)(=O)c1cccc(C(F)(F)F)c1)C(=O)N(C)CCOc1ccc(Cl)cc1 (stereo not drawn) | nt | i | nt | nt | nt
Cc1cc(Cl)c(OCCCNC2CCCC2)c(Br)c1 | 2.9 | i | nt | nt | nt
Cc1cccc(NC(=O)CSCC(=O)Nc2cc(Cl)ccc2N2CCOCC2)c1 | 2.9 | i | nt | nt | nt
O=C(c1ccco1)N(CCC(c1ccccc1)c1ccco1)Cc1ccccc1 (stereo not drawn) | -7.7 | -7.7* | -26%* | i | i | KCNQ2 patch conf=+
Nc1c(Cl)cc(-c2csc(N3CCCC3c3nc4cc(Cl)c(Cl)cc4n3CCCO)n2)cc1Cl (stereo not drawn) | nt | i | nt | nt | nt
CCOC(=O)Cn1ccc(NC(=O)COc2ccc(F)cc2)n1 | 0.04 | i | nt | nt | nt
Cc1ccccc1-n1c(C)nnc1SCC(=O)NC1CCCc2ccccc21 (stereo not drawn) | -7.7 | -7.7* | i | i | i
CCOc1ccc(CC(=O)N/N=C(\C)c2cccnc2)cc1 | 0.49 | i | nt | nt | nt
O=C(NCC(c1ccco1)N1CCc2ccccc21)C(=O)Nc1ccccc1F (stereo not drawn) | nt | i | nt | nt | nt
Cc1nc2c(-c3ccccc3)c(C)nn2c(N)c1-c1ccccc1 | -7.5 | -7.5* | -34%* | i | i | KCNQ2 patch conf=i
Cc1ccc(OCC(=O)NC2CCCc3ccccc32)c(C)c1 (stereo not drawn) | nt | i | nt | nt | nt
CCN(CC(=O)N1CCCC1)S(=O)(=O)c1ccc2ccccc2c1 | 0.72 | i | nt | nt | nt
COc1ccccc1N1CCN(C(=O)COc2ccc(Cl)cc2Br)CC1 | nt | i | nt | nt | nt
O=C(CCN1CCOCC1)c1ccccc1 | -9.9 | -9.9* | i | i | i
CC(C)=CCc1c(O)cc2oc3c(CC=C(C)C)c(O)c(O)c(CC=C(C)C)c3c(=O)c2c1O | -12 | -12* | -48%* | -42%* | -28%* | KCNQ2 patch conf=i
Cn1c(CN2CCN(c3ccc(Cl)cc3)CC2)nc2ccccc21 | 0.08 | i | nt | nt | nt
Cc1ccc(COc2ccc(/C=N/O)cc2)cc1 | nt | i | nt | nt | nt
CCc1ccc(-c2cc(C(=O)N/N=C/c3ccco3)[nH]n2)cc1 | 1.3 | i | nt | nt | nt
O=C(N1CCN(c2ccccc2F)CC1)C12CC3CC(CC(C3)C1)C2 | -7.6 | -7.6* | -26%* | i | i | KCNQ2 patch conf=+
CCOc1c(C)cnc2c1c(=O)n(Cc1cccc(Cl)c1)c(=O)n2C | nt | i | nt | nt | nt
SMILES | KCNQ2 pot | KCNQ2 inh | KCNQ2 block conf | KCNQ1 spec | CHO parental ctr | others
CC(C)(C)c1ccc(C(=O)NNc2cc(Cl)cc(Cl)c2)cc1 | 0.08 | i | nt | nt | nt
Cc1ccc(-c2csc(NC(=O)CCNC(=O)c3ccco3)n2)cc1 | nt | i | nt | nt | nt
Cc1ccc(C(=O)N/C(=C\c2ccc(-c3ccc(Cl)cc3)o2)C(=O)NCCCN(C)C)cc1 | -7.2 | -7.2* | -18%* | i | i
Cc1cc(Cl)ccc1C(=O)C1CCCN(C(=O)CN2CCOC2=O)C1 (stereo not drawn) | nt | i | nt | nt | nt
Cc1ccc(S(=O)(=O)N[C@@H](Cc2ccccc2)C(=O)N2CCC(C(=O)N[C@@H](CC(C)C)C(=O)O)CC2)cc1 | 0.01 | i | nt | nt | nt
COc1cc(-c2cc(C(=O)N(C)Cc3ccccc3)c3ccccc3n2)cc(OC)c1OC | -7.2 | -7.2* | -28%* | i | i | KCNQ2 patch conf=+
CC1CCCN(C(=O)COC(=O)c2cccc(NS(=O)(=O)c3ccccc3)c2)C1 (stereo not drawn) | 0.02 | i | nt | nt | nt
CN1CCC(NC(=O)c2cc(-c3cccc(Br)c3)nc3ccccc23)CC1 | nt | i | nt | nt | nt
O=C(O)CCCNC(=O)Nc1ccccc1 | 0.71 | i | nt | nt | nt
COc1nnc(-c2ccc(N3CCOCC3)c(NC(=O)C3CCCCC3)c2)c2ccccc12 | nt | i | nt | nt | nt
O=C(Cc1n[nH]c(=O)c2ccccc12)OCC(=O)c1ccc(OC(F)F)cc1OC(F)F | nt | i | nt | nt | nt
CN1/C(=C\C(=O)c2cncc(Br)c2)C(C)(C)c2ccccc21 | -8 | -8* | -40%* | -43%* | -37%* | KCNQ2 patch conf=i
O=C(CN1CCCC1=O)NC1C2CC3CC(C2)CC1C3 (stereo not drawn) | 0.01 | i | nt | nt | nt
C=CCNC(=O)/C(C#N)=C/c1ccccc1Cl | -6.7 | -6.7* | i | i | i
CCN(CC)C(=O)c1cc2c(=O)c3cc(Cl)ccc3oc2nc1C | -7.4 | -7.4* | -28%* | i | i | KCNQ2 patch conf=+
CCCc1nnc(SCC(=O)N2CCCC(C)C2)n1CCOC (stereo not drawn) | nt | i | nt | nt | nt
CN1CCN(S(=O)(=O)c2cccc3nsnc23)CC1 | 0.06 | i | nt | nt | nt
C=C1SC(Nc2c(C)cc(C)cc2C)=NC12CCCCC2 | -7.6 | -7.6* | -28%* | i | i | KCNQ2 patch conf=i
Cc1ccccc1C(=O)Nc1ccccc1C(=O)N1CCC(C)CC1 | nt | i | nt | nt | nt
CCn1c(=O)c2c(nc3n2CCCN3c2cccc(C)c2)n(C)c1=O | 0.01 | i | nt | nt | nt
O=C(CSc1nc2ccc(Cl)cc2[nH]1)NCc1ccco1 | 0.53 | i | nt | nt | nt
O=[N+]([O-])c1ccc(Cc2cncc(O)c2)cc1 | nt | i | nt | nt | nt
O=[N+]([O-])c1cccc2nc(-c3ccccc3)c(-c3ccccc3)nc12 | -7.6 | -7.6* | -28%* | i | i | KCNQ2 patch conf=i
CCOc1ccc(S(=O)(=O)N2CCN(Cc3ccco3)CC2)cc1 | nt | i | nt | nt | nt
c1ccc(C(c2nnnn2Cc2ccco2)N2CCN(c3nc4ccccc4s3)CC2)cc1 (stereo not drawn) | nt | i | nt | nt | nt
SMILES | KCNQ2 pot | KCNQ2 inh | KCNQ2 block conf | KCNQ1 spec | CHO parental ctr | others
Cc1ccc(S(=O)(=O)N(CC(=O)NCCC2=CCCCC2)Cc2ccccc2)cc1 | -11 | -11* | -30%* | i | i | KCNQ2 patch conf=i
O=S(=O)(Nc1ccon1)c1ccc(Br)cc1 | 0.04 | i | nt | nt | nt
COCCCN(C(=S)Nc1cc(Cl)cc(Cl)c1)C(C)c1ccncc1 (stereo not drawn) | 0.36 | i | nt | nt | nt
CCOC(=O)CNc1c(-c2ccccc2)nc2ccc(Cl)cn12 | -7 | -7* | -32%* | i | i | KCNQ2 patch conf=+
NNc1nc2c(Cl)ccc(Cl)c2s1 | nt | i | nt | nt | nt
CCOC(=O)c1c(-c2ccccc2)csc1NC(=O)C(C)NCc1ccco1 (stereo not drawn) | -7.2 | -7.2* | -31%* | i | i | KCNQ2 patch conf=i
O=C(O)Cc1coc2ccc3ccccc3c12 | 0.01 | i | nt | nt | nt
